Compound activity deposited in PubChem by National Center for Advancing Translational Sciences (NCATS).
An excerpt weighted towards active compounds, which were near 2.4% of everything screened.
D2 PAM-1 = positively modulates the human D2 dopamine receptor allosterically; potentiation, % at 10 µM; HEK293 T-REx D2, calcium flux, EC20 dopamine potentiation; AID 485347; 340,000 tested, 0.34% active; P14416;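 active = potentiation over 3 SD above the plate norm, cut at about 30% in these data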
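Calcium flux readout, no-wash dye, 1 read/s. Inducible HEK293 Trex D2 line, overnight 30 C. Compound alone 180 s (agonist flags), then EC20 dopamine, another 180 s to score potentiation.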
D2 ag-1 = D2 dopamine receptor (human) agonism | HEK293 T-REx D2 cells, calcium flux agonist mode | 340,000 tested, 0.53% active | AID 485358 | activation, % at 2 µM;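 active = activation over 3 SD above normal in the single-dose calcium agonist read, cut at about 30% in these data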
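In this primary screen, compounds producing a positive calcium signal within 180 s of addition to tetracycline-induced, force-coupled HEK293 Trex D2 cells are flagged; cells are dye-loaded with a no-wash calcium kit beforehand.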
D2 antagonist = antagonizes the human D2 dopamine receptor; P14416; HEK293 TREx D2 cells, calcium flux, dopamine EC80; inhibition, % at 10 µM; 340,000 tested, 2% active; AID 485344; in the data active = inhibition above about 30%; inactive = below that, where a call was filed
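Tetracycline-induced HEK293 T-REx cells expressing D2 force-coupled to calcium signalling were dye-loaded, exposed to compound for 180 s, then challenged with an EC80 of dopamine; calcium flux was followed kinetically for a further 180 s.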
D2 PAM-2 = potentiates the human D2 dopamine receptor allosterically; P14416; AID 624464; 360,000 tested, 0.23% active; DiscoveRx D2 beta-arrestin cells, luminescence, 90 min; 100% = 57 uM dopamine signal; potentiation, % (no concentration beside the values); in the data active = potentiation above about 50%; inconclusive = mostly about 30% to 49%
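PathHunter D2 cells, attached overnight at 37 deg C, received compound in DMSO plus dopamine at EC20 (50 nM final) for 90 min at 37 deg C. Beta-arrestin recruitment was read as luminescence after 1 h with detection reagent at ambient temperature.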
D2 ag-2 = activates the human D2 dopamine receptor; 360,000 tested, 0.084% active; DiscoveRx PathHunter D2 beta-arrestin, luminescence, 90 min; 100% = 57 uM dopamine signal; P14416; activation, % (concentration not given with the values); in the data active = activation above about 40%; inconclusive = between about 15% and that limit
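Agonist mode: compounds alone added to overnight-plated D2 PathHunter cells for 90 min at 37 C, with 57 uM final dopamine (EC100) defining full response. Beta-arrestin recruitment detected by chemiluminescent reagent, read after 1 h at ambient temperature.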
D3 ag = D3 receptor agonism confirmed, beta-arrestin readout; shares compounds with D2 ag-1; DiscoveRx D3 beta-arrestin cells, luminescence, 90 min; Potency, µM (highest dose often 76.9 µM), actives largely listed as activators; 2,300 tested, 4% active; note: nearly all actives have a fitted effect of over 70% in size
Target sequence (P35462 whole entry, looked up): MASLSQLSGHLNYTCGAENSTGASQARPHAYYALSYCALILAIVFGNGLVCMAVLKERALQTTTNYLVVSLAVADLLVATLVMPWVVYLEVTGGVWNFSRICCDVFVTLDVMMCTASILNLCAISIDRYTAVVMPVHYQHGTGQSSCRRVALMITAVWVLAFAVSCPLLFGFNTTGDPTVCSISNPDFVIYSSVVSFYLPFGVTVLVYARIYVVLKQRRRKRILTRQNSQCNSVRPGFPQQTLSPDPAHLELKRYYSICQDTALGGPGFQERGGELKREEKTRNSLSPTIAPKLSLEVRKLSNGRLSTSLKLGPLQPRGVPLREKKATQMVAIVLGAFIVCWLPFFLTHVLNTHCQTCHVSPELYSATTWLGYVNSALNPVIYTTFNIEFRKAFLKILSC
D2 ag-3 = activates human D2 dopamine receptor in D3 counterscreen | shares compounds with D2 ag-1 | DiscoveRx PathHunter D2 beta-arrestin, luminescence, 90 min; response scale: percent relative to full dopamine signal | Potency, µM (series often up to 76.9 µM), hits mostly activators | 2,300 tested, 5.9% active | AID 720507; note: nearly all actives have a fitted effect of over 70% in size
Each line names hits and unclear results; the compound was inactive in the other large screens (follow-up assays come after a bar, where shown). Unless noted, calls come from the whole dose curve; as a rule, active = well fitted activation curve with a large enough effect; inconclusive = small, poorly fitted or top-dose-only effect; inactive = flat fitted curve, though single readings scatter.

Fc1ccc(Nc2nc(-c3cccc(Cl)c3)c3c(n2)-c2ccccc2OC3)cc1	none (no result: D2 antagonist, D2 PAM-2, D2 ag-2)
CCOc1cc(Cn2c(-c3ccc(O)c(OCC)c3)nc3ccccc32)ccc1O	none (no result: D2 antagonist, D2 PAM-2, D2 ag-2)
COc1ccc(OC)c(NC(=O)c2c(NCc3ccc(N(C)C)cc3)sc3c2CCCC3)c1	none (no result: D2 antagonist, D2 PAM-2, D2 ag-2)
CC(NC(=O)c1ccco1)C(=O)N1CCN(c2ccccc2)CC1 (configuration not stated)	none
O=C(Cc1c(F)cccc1Cl)NNC(=O)c1ccncc1	none | D3 ag inactive | D2 ag-3 inactive
Nc1c(Cl)cc(-c2[nH]c3cc(C(=O)NCCO)ccc3c(=O)c2O)cc1Cl	none | D3 ag inactive | D2 ag-3 inactive
Cc1nc(SCc2cccc(F)c2)[nH]c(=O)c1C#N	none (no result: D2 PAM-1, D2 ag-1, D2 antagonist) | D3 ag inactive | D2 ag-3 inactive
Cc1ccc(NC(=O)N2CCCC(c3ccccc3)C2)cc1 (configuration not stated)	D2 ag-2 inconclusive (no result: D2 PAM-1, D2 ag-1, D2 antagonist) | D3 ag inactive | D2 ag-3 inactive
C/C(=C\c1ccccc1)CN1CCN(c2ccccc2F)CC1	D2 antagonist 66.9 | D3 ag inactive | D2 ag-3 inactive
CC(C)c1ccc(NC(=O)c2cc3c(=O)[nH]c4ccccc4c3n2C)cc1	none (no result: D2 antagonist, D2 PAM-2, D2 ag-2)
CCCCn1c(N)c(N(CCOC)C(=O)Cn2c(=O)cnc3ccccc32)c(=O)[nH]c1=O	none | D3 ag inactive | D2 ag-3 inactive
COc1ccc(CN(C(=O)/C=C/C(=O)c2ccc(OC)cc2O)C(C(=O)NC2CCCCC2)c2ccncc2)cc1 (configuration not stated)	D2 ag-1 34.6 | D3 ag inactive | D2 ag-3 inactive
O=C(C(=O)c1cccnc1)c1cccnc1	none (no result: D2 ag-1, D2 antagonist)
c1ccc2c(C3CCO3)cccc2c1 (configuration not stated)	none (no result: D2 PAM-1, D2 ag-1, D2 antagonist) | D3 ag inactive | D2 ag-3 inactive
Cn1c(=O)cc(SCC(=O)NCCCN2CCN(c3ccc(F)cc3)CC2)c2ccccc21	D2 ag-1 33.0, D2 antagonist 90.6 | D3 ag inactive | D2 ag-3 inactive
O=C(COc1coc(CN2CCN(c3ccccc3)CC2)cc1=O)Nc1ccccc1	D2 ag-1 45.7 | D3 ag inactive | D2 ag-3 inactive
COc1ccccc1NS(=O)(=O)c1ccc(NC(=O)c2nc3nc(C)cc(C(F)F)n3n2)cc1	D2 antagonist 38.6 | D3 ag inactive | D2 ag-3 inactive
O=C(c1cc(-c2ccccc2)nc2ccccc12)N1CCCC1	none
O=C(COc1ccccc1F)Nc1ccc2nc(SCC(=O)N3CCOCC3)sc2c1	none (no result: D2 antagonist, D2 PAM-2, D2 ag-2)
Cc1ccc(-n2ncc3c(N4CCCC4)ncnc32)c(C)c1	none
COc1cc(OC)c2ccc(=O)oc2c1C(CCN1CCN(c2ccccc2)CC1)c1ccc(N(C)C)cc1 (configuration not stated)	D2 ag-1 53.0, D2 antagonist 61.6 | D3 ag inactive | D2 ag-3 inactive
COc1ccccc1CCNC(C)CCc1ccc(O)cc1 (configuration not stated)	D2 ag-1 41.4 | D3 ag inconclusive | D2 ag-3 inactive
C/C(=N/O)c1c(O)c(C)c(-c2ccccc2)n(-c2ccccc2)c1=O	none
COc1cc(/C=N/NC(=O)CCN2CCN(c3ccccc3)CC2)cc(OC)c1OC	none | D3 ag inactive | D2 ag-3 inactive
O=S(=O)(c1ccc(NC(=S)N/N=C/c2ccc(Oc3ccccc3)cc2)cc1)N1CCOCC1	none
C[C@@H]1NS(=O)(=O)[C@H]2C[C@@H]3C=C[C@]2(O3)[C@H]1OC(=O)Nc1ccc(C(F)(F)F)cc1[N+](=O)[O-]	none | D3 ag inactive | D2 ag-3 inactive
Cc1ccc(-c2nn(-c3ccccc3)cc2CO)cc1	none
CC(=O)N1CCN(Cc2nc3scc(-c4ccccc4)c3c(=O)[nH]2)CC1	none (no result: D2 ag-1, D2 antagonist)
O=C(CN1CCN(C(=O)c2ccco2)CC1)Nc1ccc2c(c1)OCCO2	D2 ag-1 61, D2 antagonist 54, D2 ag-2 inconclusive | D3 ag inactive | D2 ag-3 inactive
Cc1cc(C)nc(/N=C(\N)Nc2ccc(CC(=O)OC(C)C)cc2)n1	D2 ag-1 33, D2 antagonist 59 | D3 ag inactive | D2 ag-3 inconclusive
COC(=O)c1ccc(NC(=O)CCN2CCN(c3ccccc3)CC2)cc1	D2 ag-1 54, D2 antagonist 50, D2 ag-2 inconclusive | D3 ag inconclusive | D2 ag-3 inconclusive
COc1ccc(C(CCN2CCN(c3ccccc3)CC2)c2c(OC)cc(OC)c3c(-c4ccccc4)cc(=O)oc23)cc1 (configuration not stated)	D2 ag-1 69.0, D2 antagonist 79.4 | D3 ag inconclusive | D2 ag-3 inconclusive
CCn1c(CN2CCCCC2)nc2cc(NC(=O)c3cccc([N+](=O)[O-])c3)ccc21	none (no result: D2 antagonist, D2 PAM-2, D2 ag-2)
COc1cccc(NC(=O)Cn2nc(C)c3c(C)n(-c4ccccc4)nc3c2=O)c1	none (no result: D2 antagonist, D2 PAM-2, D2 ag-2)
CCCCNCCCOc1cccc(Cl)c1Cl	D2 ag-1 49, D2 antagonist 87 | D3 ag inactive | D2 ag-3 inactive
O=C(Cc1ccccc1)N1CCN(C(=O)c2cccs2)CC1	none
CCOC(=O)[C@H]1[C@H]2COc3ccc(Br)cc3[C@@H]2N2C(=O)CN(Cc3ccco3)C(=O)[C@@]12C	none | D3 ag inactive | D2 ag-3 inactive
Cc1nc(SCc2ccccc2)c([N+](=O)[O-])[nH]1	none | D3 ag inactive | D2 ag-3 inactive
Cn1cccc1-c1cc(C(=O)N/N=C/c2ccc([N+](=O)[O-])cc2)[nH]n1	none
Cc1ccc(C(=O)CN2CCN(c3ccccn3)CC2)c(C)c1	D2 ag-2 inconclusive (no result: D2 PAM-1, D2 ag-1, D2 antagonist) | D3 ag inconclusive | D2 ag-3 inconclusive
CCCCC(=O)NC(=S)Nc1ccccc1C(=O)Nc1ccccc1	none
Cc1cc(C)nc(/N=C(\N)Nc2ccc(OCCC(C)C)cc2)n1	D2 ag-1 83, D2 antagonist 52 | D3 ag inactive | D2 ag-3 inactive
CCOC(=O)c1cccc(NC(=O)c2cnccn2)c1	none (no result: D2 ag-1, D2 antagonist) | D3 ag inactive | D2 ag-3 inactive
COc1ccccc1CNC(=O)COC(=O)c1ccc(N2CCCC2=O)cc1	none | D3 ag inactive | D2 ag-3 inactive
NC(=O)COC(=O)c1c2c(nc3ccccc13)CCCCC2	none (no result: D2 PAM-1, D2 ag-1, D2 antagonist)
COc1cc(C2Nc3cccc4cccc(c34)N2)ccc1OC(C)=O	D2 PAM-2 inconclusive
CC(CCC(=O)O)C1CCC2C3CCC4C[C@H](O)CCC4(C)C3CC(=O)C12C (some centres not stated)	D2 ag-1 52 | D3 ag inactive | D2 ag-3 inactive
CC(C)(C)OC(=O)N[C@H](C(=O)OC(C)(C)C)c1ccc2ccccc2c1	none | D3 ag inactive | D2 ag-3 inactive
Cn1c(=O)n(Cc2ccccc2)c(=O)c2c1nc1n2CCCN1Cc1ccccc1	none
